Measured values: the supplement of paper PMC10849652
The full data set covers some 7,900 targets. This sample favours those with a hit. About 0.6% of all pairs of compound and target were hits.

compound: Cn1cc(-c2ccc3nnc(C(F)(F)c4ccc5ncccc5c4)n3n2)cn1; experiment: log2 fold change, soluble protein after heating vs DMSO (PISA); higher = thermal stabilisation; K562 cells, 10 uM, 30 min; active = over 0.2 and 3.5 SD of the protein, either way, in both replicates (recomputed)
Procedure, shortened: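 K562 cells at 2×10^6 cells/mL were exposed to 10 μM compound for 30 min, then aliquots were heated for 3 min across 48°C-58°C, pooled, and extracted in PBS containing 0.5% NP-40 at 4°C. The supernatant after 21,000xg for 90 min was taken as soluble protein and measured by TMTpro 16plex LC-MS/MS with channel sums equalised. Thermal stability is reported relative to control samples, with values from duplicates. Fold changes are given on a log2 scale.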

Chain of UniProt O95319 (O95319 whole entry, looked up): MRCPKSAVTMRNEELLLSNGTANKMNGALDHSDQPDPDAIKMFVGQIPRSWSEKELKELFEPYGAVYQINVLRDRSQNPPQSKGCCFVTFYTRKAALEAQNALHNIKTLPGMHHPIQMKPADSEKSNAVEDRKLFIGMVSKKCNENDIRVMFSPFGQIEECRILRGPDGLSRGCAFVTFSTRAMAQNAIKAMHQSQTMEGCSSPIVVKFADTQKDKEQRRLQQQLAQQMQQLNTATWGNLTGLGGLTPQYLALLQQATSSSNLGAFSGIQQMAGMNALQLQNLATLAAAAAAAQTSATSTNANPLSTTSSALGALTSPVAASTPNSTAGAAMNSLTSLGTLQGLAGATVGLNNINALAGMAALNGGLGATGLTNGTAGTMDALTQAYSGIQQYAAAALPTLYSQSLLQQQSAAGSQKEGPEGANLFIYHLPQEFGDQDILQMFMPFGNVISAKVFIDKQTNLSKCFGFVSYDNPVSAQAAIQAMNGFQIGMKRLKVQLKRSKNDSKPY
Chain of UniProt P21964 (P21964 whole entry, looked up): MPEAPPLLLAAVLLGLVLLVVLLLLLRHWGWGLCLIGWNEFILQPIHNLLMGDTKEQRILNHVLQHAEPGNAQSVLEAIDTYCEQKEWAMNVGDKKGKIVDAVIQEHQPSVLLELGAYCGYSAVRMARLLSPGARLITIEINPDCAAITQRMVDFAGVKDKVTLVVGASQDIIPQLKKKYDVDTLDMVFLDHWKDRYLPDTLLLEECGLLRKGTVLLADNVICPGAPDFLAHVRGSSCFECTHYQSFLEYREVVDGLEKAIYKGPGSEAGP
Chain of UniProt Q96KP4 (Q96KP4 whole entry, looked up): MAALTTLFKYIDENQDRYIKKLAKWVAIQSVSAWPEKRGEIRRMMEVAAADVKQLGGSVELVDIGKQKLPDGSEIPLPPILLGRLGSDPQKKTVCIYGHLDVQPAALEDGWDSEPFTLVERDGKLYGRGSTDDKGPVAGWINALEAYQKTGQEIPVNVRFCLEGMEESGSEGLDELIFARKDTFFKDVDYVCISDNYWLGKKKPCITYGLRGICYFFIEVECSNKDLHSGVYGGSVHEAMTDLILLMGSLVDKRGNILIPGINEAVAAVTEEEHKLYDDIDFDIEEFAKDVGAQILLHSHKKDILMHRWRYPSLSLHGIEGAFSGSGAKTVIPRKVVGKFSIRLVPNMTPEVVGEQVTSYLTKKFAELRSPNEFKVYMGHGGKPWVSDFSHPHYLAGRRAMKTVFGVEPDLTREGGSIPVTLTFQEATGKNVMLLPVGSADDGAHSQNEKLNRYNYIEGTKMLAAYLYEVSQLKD
Chain of UniProt O75153 (O75153 whole entry, looked up): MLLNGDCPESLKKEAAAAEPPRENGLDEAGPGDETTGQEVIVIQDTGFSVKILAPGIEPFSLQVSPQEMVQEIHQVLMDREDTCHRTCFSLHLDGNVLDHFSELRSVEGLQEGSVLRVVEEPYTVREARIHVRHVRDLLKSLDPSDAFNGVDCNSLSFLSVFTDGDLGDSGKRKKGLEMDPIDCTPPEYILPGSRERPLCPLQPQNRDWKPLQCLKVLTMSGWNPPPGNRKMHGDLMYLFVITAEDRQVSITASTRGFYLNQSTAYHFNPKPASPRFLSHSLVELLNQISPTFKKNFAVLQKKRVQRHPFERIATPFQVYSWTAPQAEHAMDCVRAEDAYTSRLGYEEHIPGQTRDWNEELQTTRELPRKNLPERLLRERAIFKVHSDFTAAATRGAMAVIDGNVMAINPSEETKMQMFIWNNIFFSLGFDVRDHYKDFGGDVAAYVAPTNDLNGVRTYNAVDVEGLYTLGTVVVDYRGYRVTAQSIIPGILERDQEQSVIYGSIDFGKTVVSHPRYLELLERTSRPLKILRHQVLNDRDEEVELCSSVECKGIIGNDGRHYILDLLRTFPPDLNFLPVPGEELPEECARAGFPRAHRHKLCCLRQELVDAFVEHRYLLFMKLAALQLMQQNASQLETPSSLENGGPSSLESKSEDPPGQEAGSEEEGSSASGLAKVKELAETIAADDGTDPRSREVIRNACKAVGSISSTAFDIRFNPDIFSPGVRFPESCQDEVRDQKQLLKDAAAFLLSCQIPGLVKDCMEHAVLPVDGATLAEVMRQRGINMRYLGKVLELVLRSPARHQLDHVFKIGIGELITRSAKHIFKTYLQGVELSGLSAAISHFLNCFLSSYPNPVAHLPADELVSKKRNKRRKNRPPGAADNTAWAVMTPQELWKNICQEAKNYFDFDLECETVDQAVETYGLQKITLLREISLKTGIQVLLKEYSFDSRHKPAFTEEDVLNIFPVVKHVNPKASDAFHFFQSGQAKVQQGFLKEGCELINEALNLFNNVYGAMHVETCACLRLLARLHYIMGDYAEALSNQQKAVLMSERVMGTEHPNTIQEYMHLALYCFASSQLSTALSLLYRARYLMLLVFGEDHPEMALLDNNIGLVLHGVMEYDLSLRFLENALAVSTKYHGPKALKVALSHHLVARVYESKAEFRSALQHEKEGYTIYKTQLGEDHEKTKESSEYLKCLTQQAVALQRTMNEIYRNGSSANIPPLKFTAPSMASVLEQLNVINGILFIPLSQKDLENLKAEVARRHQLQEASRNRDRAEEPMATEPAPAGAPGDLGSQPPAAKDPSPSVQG
Chain of UniProt P50416 (P50416 whole entry, looked up): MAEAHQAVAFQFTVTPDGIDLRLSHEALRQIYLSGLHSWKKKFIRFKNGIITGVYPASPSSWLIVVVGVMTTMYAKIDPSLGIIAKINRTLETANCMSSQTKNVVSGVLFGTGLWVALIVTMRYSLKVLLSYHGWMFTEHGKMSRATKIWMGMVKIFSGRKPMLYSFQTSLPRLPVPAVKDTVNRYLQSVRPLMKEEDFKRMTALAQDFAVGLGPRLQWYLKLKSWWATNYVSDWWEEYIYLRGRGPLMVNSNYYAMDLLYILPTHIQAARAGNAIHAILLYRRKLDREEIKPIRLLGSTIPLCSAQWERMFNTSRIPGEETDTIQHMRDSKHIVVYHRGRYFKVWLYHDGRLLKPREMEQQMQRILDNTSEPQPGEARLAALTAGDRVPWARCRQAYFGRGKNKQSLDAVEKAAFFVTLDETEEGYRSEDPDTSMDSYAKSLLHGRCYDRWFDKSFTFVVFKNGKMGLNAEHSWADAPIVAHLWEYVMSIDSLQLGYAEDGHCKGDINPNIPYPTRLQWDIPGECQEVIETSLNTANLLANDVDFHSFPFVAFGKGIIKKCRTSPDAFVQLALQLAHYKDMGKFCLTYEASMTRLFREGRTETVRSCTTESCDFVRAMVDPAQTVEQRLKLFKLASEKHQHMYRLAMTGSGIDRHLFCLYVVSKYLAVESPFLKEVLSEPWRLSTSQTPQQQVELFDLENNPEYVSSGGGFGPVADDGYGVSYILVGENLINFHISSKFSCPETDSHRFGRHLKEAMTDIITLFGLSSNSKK
Chain of UniProt Q13057 (Q13057 whole entry, looked up): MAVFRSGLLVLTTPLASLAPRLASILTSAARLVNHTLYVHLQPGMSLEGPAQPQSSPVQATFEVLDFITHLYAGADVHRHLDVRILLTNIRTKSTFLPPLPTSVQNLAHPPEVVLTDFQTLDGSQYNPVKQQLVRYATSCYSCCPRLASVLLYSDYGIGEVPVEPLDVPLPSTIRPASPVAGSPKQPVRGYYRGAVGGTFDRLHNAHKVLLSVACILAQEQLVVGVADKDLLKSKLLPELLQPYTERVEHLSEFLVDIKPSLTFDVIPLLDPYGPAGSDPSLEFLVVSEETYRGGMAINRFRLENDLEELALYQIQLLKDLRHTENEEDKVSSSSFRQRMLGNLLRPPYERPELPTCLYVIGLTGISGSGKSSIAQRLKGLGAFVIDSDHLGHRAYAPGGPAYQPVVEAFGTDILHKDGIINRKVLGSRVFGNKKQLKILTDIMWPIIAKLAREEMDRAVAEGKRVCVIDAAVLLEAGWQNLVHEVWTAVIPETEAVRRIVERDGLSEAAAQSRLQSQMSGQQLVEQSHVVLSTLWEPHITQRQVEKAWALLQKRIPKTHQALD
Chain of UniProt P19397 (P19397 whole entry, looked up): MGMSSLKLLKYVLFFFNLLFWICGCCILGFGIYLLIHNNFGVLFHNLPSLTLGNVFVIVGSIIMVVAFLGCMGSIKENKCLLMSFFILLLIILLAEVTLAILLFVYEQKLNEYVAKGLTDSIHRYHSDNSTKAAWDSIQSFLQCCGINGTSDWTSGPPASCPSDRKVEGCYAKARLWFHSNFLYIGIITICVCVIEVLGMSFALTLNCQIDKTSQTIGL
Chain of UniProt Q8IWX8 (Q8IWX8 whole entry, looked up): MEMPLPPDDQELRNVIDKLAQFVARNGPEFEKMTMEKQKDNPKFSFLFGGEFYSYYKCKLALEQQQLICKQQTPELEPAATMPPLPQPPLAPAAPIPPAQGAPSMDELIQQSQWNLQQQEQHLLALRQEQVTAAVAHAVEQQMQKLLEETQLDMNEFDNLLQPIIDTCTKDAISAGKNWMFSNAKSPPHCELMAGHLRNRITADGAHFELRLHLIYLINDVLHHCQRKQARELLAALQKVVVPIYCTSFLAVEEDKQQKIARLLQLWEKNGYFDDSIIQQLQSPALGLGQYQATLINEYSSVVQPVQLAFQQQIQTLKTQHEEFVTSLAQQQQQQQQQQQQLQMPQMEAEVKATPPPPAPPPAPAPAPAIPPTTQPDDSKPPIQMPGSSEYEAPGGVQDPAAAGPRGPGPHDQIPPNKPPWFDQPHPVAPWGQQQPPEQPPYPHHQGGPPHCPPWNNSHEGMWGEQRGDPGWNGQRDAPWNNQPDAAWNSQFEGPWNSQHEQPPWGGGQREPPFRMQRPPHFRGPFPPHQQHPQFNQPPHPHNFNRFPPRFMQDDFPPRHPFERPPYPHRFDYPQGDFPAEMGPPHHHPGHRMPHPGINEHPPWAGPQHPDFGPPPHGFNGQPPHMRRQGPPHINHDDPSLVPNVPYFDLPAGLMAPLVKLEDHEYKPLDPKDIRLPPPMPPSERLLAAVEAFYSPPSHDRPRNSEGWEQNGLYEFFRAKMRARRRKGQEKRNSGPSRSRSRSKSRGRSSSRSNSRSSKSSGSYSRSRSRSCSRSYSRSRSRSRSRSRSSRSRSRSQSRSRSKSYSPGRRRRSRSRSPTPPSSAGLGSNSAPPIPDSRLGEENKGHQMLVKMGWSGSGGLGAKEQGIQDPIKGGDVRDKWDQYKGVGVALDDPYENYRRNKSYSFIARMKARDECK

| Target | log2 fold change |
| --- | --- |
| CNDP2 (UniProt Q96KP4) | 0.032 (inactive) |
| CSNK1A1 (UniProt P48729) | -0.055 (inactive) |
| CNTN4 (UniProt Q8IWV2) | 0.032 (inactive) |
| CRLF3 (UniProt Q8IUI8) | 0.024 (inactive) |
| CDC123 (UniProt O75794) | -0.04 (inactive) |
| CPT1A (UniProt P50416) | -0.036 (inactive) |
| CERS2 (UniProt Q96G23) | 0.028 (inactive) |
| COQ7 (UniProt Q99807) | 0.095 (inactive) |
| CELF2 isoform 3 (UniProt O95319) | -0.059 (inactive) |
| COPS8 (UniProt Q99627) | 0.146 (inactive) |
| CBX1 (UniProt P83916) | 0.011 (inactive) |
| CDK5RAP3 isoform 4 (UniProt Q96JB5) | 0.024 (inactive) |
| CD53 (UniProt P19397) | 0.125 (inactive) |
| CCNK isoform 4 (UniProt O75909) | -0.069 (inactive) |
| COPS4 (UniProt Q9BT78) | 0.003 (inactive) |
| COASY isoform 2 (UniProt Q13057) | -0.062 (inactive) |
| CDKN2AIP (UniProt Q9NXV6) | -0.012 (inactive) |
| CDK6 (UniProt Q00534) | -0.033 (inactive) |

| Target | log2 fold change |
| --- | --- |
| CHCHD1 (UniProt Q96BP2) | 0.105 (inactive) |
| CLUH (UniProt O75153) | 0.478 (active) |
| CALCOCO2 isoform 4 (UniProt Q13137) | -0.035 (inactive) |
| COMT (UniProt P21964) | 0.031 (inactive) |
| COPS3 (UniProt Q9UNS2) | 0.04 (inactive) |
| CHERP (UniProt Q8IWX8) | 0.025 (inactive) |
| CPSF6 isoform 2 (UniProt Q16630) | -0.008 (inactive) |
| CDK13 (UniProt Q14004) | -0.098 (inactive) |
| COMMD2 (UniProt Q86X83) | 0.057 (inactive) |
| CDC26 (UniProt Q8NHZ8) | -0.027 (inactive) |
| CLCN3 isoform 2 (UniProt P51790) | 0.027 (inactive) |
| CAMKK2 (UniProt Q96RR4) | 0.102 (inactive) |
| CHKA (UniProt P35790) | -0.081 (inactive) |
| CSTF3 (UniProt Q12996) | -0.01 (inactive) |
| CD55 isoform 7 (UniProt P08174) | -0.012 (inactive) |
| CSNK2A1 (UniProt P68400) | 0.035 (inactive) |
| CIT isoform 4 (UniProt O14578) | -0.075 (inactive) |
